High-throughput results as filed in PubChem BioAssay.
CDC25B CDK2 inh: human CDC25B-CDK2/CyclinA binding inhibition | HTRF CDC25B-CDK2/CyclinA binding, anti-His/anti-Flag; stronger effect = higher value | z-score (concentration not given with the values) | 94,000 tested, 0.72% active; in the data active = z-score above about 3.2
HIV TAR-Tat: HIV-1 TAR-Tat binding disruption | 100,000 tested, 0.6% active | z-score (no concentration beside the values) | HIV-1 TAR RNA, Tat peptide displacement FRET; stronger effect = higher value; active = z-score of 3 or more in at least 2 runs
Numbers stand for hits; – = inactive; · = no result given. A selection: hits, their analogues and other compounds. The true share with any hit is near 0.86%.

SMILES	CDC25B CDK2 inh	HIV TAR-Tat
CCOC(=O)c1sc2nc(C)nc(Oc3ccc(OCC)cc3)c2c1C	·	–
Cc1ccccc1N1CSC2=C(C#N)C(c3cccc(F)c3)CC(=O)N2C1 (centres undefined)	8	–
O=C(c1cnc2cc(-c3ccccc3)nn2c1)c1cc(Br)ccc1O	–	–
Cc1cc(=O)cc(C)n1-c1ccc(C(=O)O)cc1	–	–
O=C(O)c1cc(-c2ccco2)nc2ccccc12	·	24
O=S(=O)(NC1CCCCC1Nc1ccc(F)cc1)c1ccccc1 (centres undefined)	8.6	–
COc1ccc(C2CC(=O)N3CN(CCCc4ccccc4)CSC3=C2C#N)cc1OC (centres undefined)	5.8	–
COCCNc1nc(NCc2ccc(C)cc2)c2cnn(C)c2n1	·	–
CCOc1ccc(-n2c(=O)[nH]c3c(C(N)=O)nc(-c4ccco4)nc32)cc1	·	–
CCC1CCCCN1S(=O)(=O)c1ccc2[nH]c(=O)ccc2c1 (centres undefined)	·	6.5
O=c1c(CNc2ccccc2)cc2cccc3c2n1CCC3	–	–
O=S(=O)(Nc1ccc(Oc2ccc(F)cc2)cc1)c1ccc(Cl)cc1	12	·
O=C1CC(c2nc3ccccc3n2Cc2ccc(F)cc2)CN1Cc1ccccc1 (centres undefined)	–	–
COc1cc(C(=O)NC(NC(=S)Nc2cccc3ccccc23)C(Cl)(Cl)Cl)cc(OC)c1OC (centres undefined)	5.1	·
O=C(Nc1nc2c(s1)CCCCCC2)Nc1ccccc1Cl	·	–
CC(=O)Oc1cc2c(C(=O)N3CCCC3)c(C)oc2c2ccccc12	–	–
CCc1c(C)sc(N2C(=O)C3C4C=CC(C4)C3C2=O)c1C#N (centres undefined)	–	·
CC(=O)N1c2ccc(S(=O)(=O)N3CCOCC3)cc2CC1C(=O)NCCc1c(C)noc1C (centres undefined)	·	–
COc1ccccc1-n1cnc2cc(Nc3nnc(C)c4ccccc34)ccc21	–	–
COC(=O)c1ccc2[nH]c3c(c2c1)CCCC3	–	·
CCOC(=O)c1nc2ccccc2n(C(C)=O)c1=O	19.4	–
COc1ccc(C2CC(=O)N3CN(Cc4ccco4)CSC3=C2C#N)c(OC)c1 (centres undefined)	5.93	–
Cc1cccc(C(=O)Nc2cnc3sc4c(n3c2=O)CCC(C(C)(C)C)C4)c1 (centres undefined)	–	–
COc1cc(OC)cc(C(=O)Nc2nc3c(s2)CCc2ccc(OC)cc2-3)c1	–	–
CCOC(=O)c1c(O)csc1C	–	–
SMILES	CDC25B CDK2 inh	HIV TAR-Tat
Cc1ccc(C(=O)c2cnc3cc4c(cc3c2N2CCOCC2)OCO4)cc1C	–	8.79
O=C(Nc1cccc(F)c1)Nc1nc2c(s1)CCCCC2	·	–
Cc1c(-c2nsc(NC(=O)c3ccco3)n2)nnn1-c1cc(F)ccc1F	–	–
Cc1ccc(N2CSC3=C(C#N)C(c4cccc(F)c4)CC(=O)N3C2)cc1 (centres undefined)	4.71	–
CCc1nc(-c2csc(S(=O)(=O)N3CCC(C(=O)N(C)C4CCCCC4)CC3)c2)no1	·	–
CC(O)CNC(=O)C(=O)Nc1c2c(nn1-c1ccc(F)cc1)CSC2 (centres undefined)	·	–
Cc1c(C(=O)O)sc2ncnc(NC3CCCC3)c12	·	–
CC(C)c1ccc(C2CC(=O)N3CN(Cc4ccco4)CSC3=C2C#N)cc1 (centres undefined)	–	–
C=CC1=C(C(=O)O)N2C(=O)[C@@H](NC(=O)C(=NOCC(=O)O)c3csc(N)n3)[C@H]2SC1	·	26
O=c1oc(Cc2ccccc2)nc2scc(-c3ccccc3)c12	–	–
O=c1c(O)c(-c2ccccc2O)oc2cc(O)cc(O)c12	·	–
CCN(CC)c1ccc(Nc2nc(-c3sc(N)nc3C)cs2)cc1	–	5.7
Cn1cnc(S(=O)(=O)Nc2cccc(F)c2)c1	·	–
Cn1c(=O)c2c(-c3ccccc3Br)n(-c3ccc4[nH]c(=O)[nH]c4c3)cc2n(C)c1=O	6.2	–
CC(C)c1ccc(NS(=O)(=O)c2ccc(-c3cnc(C4CC4)o3)cc2)cc1	·	–
Oc1cc(O)cc(/C=C/c2ccc(O)c(O)c2)c1	–	36.8
O=C(CCC(=O)N1c2ccccc2NC2=C(C(=O)CCC2)C1c1ccco1)NC1CCCCC1 (centres undefined)	·	3.6
CN1C(=O)CSc2ccc(NC(=O)Nc3cccnc3)cc21	19.4	–
COc1ccc2c(c1)Cc1sc(NC(=O)c3ccc(OC)c(Br)c3)nc1-2	19	–
CCOc1ccc(Oc2nc(C)nc3sc(C)c(C)c23)cc1	·	7.5
O=C1c2cccnc2C(=O)N1Cc1ccc(S(=O)(=O)Nc2ccc(F)cc2)cc1	·	–
COc1ccccc1-c1cc(C(=O)O)c2ccccc2n1	–	–
COC(=O)c1cccc(NC(=O)Nc2ccccc2)c1	–	·
